# Most compounds without a hit are left out; they make up all but 9.2% or so of the library.
# SMN2 splice up: SMN2 splice variant enhancement | AID 1458 | HEK293 SMN2-luciferase splicing reporter, luminescence, 30-36 h | actives 2.8% (n = 210,000) | Potency, µM (top dose mostly 46.1 µM), without a hit: top-dose activity change, positive = activation, actives largely listed as activators; further: % of control where 0% means no effect; nearly all actives have a fitted effect of over 55% in size
#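 qHTS luciferase splicing reporter: luminescence rises when SMN2 exon 7 is included in transfected HEK293 cells. Compound exposure lasted 30-36 h at 37C, with 4.5 mM final sodium butyrate as control, followed by a ONE-Glo read.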
# ELG1 DNA repair: inhibitors of ELG1-dependent DNA repair in HEK293T cells; actives 2.3% (n = 330,000); HEK293T ELG1-luciferase reporter, luminescence, 16 h; DNA damage induced by 5-fluorouridine; Potency, µM (titrated, usually from 46.1 µM), for the others: at the top dose activity change, negative = inhibition, actives largely listed as inhibitors; AID 504467; further: on the % scale 0 is the no-effect control and ±100 the full control effect; nearly all actives have a fitted effect of over 55% in size
#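 5-Fluorouridine DNA damage + compound/DMSO, 2,000 cells/well, 16 h, 37 °C/5% CO2. ONE-Glo, 30 min RT, luminescence. Readout = decrease in reporter signal.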
# FLuc counter: inhibits or activates purified firefly luciferase, miR-21 counter-screen; P08659; purified FLuc, Km substrates, luminescence inhibition; Potency, µM (top dose mostly 57.5 µM), for inactives: at the highest dose activity change, negative = inhibition, usual class: inhibitors; actives 6.9% (n = 360,000);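 further: plate controls were vehicle for no effect and reference inhibitor for full effect; nearly all actives have a fitted effect of over 55% in size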
# Target sequence (P08659 whole entry, looked up): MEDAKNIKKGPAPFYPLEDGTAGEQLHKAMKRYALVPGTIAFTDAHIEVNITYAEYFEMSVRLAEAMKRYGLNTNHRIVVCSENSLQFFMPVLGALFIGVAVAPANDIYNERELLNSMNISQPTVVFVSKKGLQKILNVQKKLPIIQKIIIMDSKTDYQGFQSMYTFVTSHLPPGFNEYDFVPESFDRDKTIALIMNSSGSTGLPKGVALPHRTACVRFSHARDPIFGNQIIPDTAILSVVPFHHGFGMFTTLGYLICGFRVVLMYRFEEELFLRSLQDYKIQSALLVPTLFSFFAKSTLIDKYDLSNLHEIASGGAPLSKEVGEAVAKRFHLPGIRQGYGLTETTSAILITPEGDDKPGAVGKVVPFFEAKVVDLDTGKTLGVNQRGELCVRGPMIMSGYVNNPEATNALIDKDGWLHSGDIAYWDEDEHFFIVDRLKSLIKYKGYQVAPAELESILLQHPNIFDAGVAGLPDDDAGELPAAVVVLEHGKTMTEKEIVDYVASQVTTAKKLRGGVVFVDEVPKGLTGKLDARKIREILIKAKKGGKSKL
#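 Purified P. pyralis luciferase, 10 nM final, with Km-level 10 uM D-luciferin and 10 uM ATP in 50 mM Tris acetate pH 7.5, 10 mM Mg acetate, 0.01% Tween-20, 0.05% BSA; 6-point qHTS titration about 60 µM downward; luminescence read.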
# NPC1 prom act: activates the NPC1 promoter; Potency, µM (highest dose often 9.22 µM), for the others: at the highest dose activation, hits mostly activators; Huh7 NPC1 promoter luciferase reporter, 24 h; actives 2.4% (n = 320,000); further: % of control where 0% means no effect; nearly all actives have a fitted effect of over 60% in size
#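 Huh7 cells stably carrying NPC1 promoter–luciferase, plated in Opti-MEM with 10% FBS for 2 h, were exposed to compound in DMSO for 24 h at 37 °C; luciferase reagent was added for 10 min and luminescence read.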
# ELG1 genotox: genotoxicity induction in ELG1-luciferase HEK293T cells | actives 1.3% (n = 330,000) | HEK293T ELG1-luciferase reporter, luminescence, 16 h | Potency, µM (doses to about 46 µM), without a hit: top-dose activity change, positive = activation, most hits filed as activators; further: % of control where 0% means no effect; nearly all actives have a fitted effect of over 60% in size
#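 Quantitative HTS format in 1536-well plates. HEK293T ELG1-luciferase reporter cells receive test compound and are incubated 16 hr at 37 °C, 5% CO2; ONE-Glo added, 30 min room temperature, then luminescence read.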
# Rab9 promoter act: activates the Rab9 promoter; Potency, µM (titrated, usually from 9.22 µM), without a hit: at the highest dose activation, negative = inhibition, hits mostly activators; Huh7 Rab9 promoter-luciferase reporter, luminescence, 24 h; actives 2.8% (n = 320,000); further: % of control where 0% means no effect; nearly all actives have a fitted effect of over 60% in size
#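 Cell-based reporter: Huh7 stable for Rab9 promoter-driven luciferase, plated in reduced-serum medium with 10% FBS at 1500 cells/well, compound-treated 24 h at 37 °C, luminescence read after 10 min reagent.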
# * = called active by the depositor; ? = inconclusive; / = no result shown; [ ] = dose if it differs, or a comment. The call rests on the fitted dose curve; in most records, active means well fitted curve in the direction sought with a large enough effect; inconclusive means small, poorly fitted or top-dose-only effect, or another doubt; inactive means no such curve, though single readings can be large; an effect the other way counts as inactive or inconclusive. Potency means the concentration at half of the fitted maximal effect.
SMILES,SMN2 splice up,ELG1 DNA repair,FLuc counter,NPC1 prom act,ELG1 genotox,Rab9 promoter act
Nc1ccc2nc(SCC(=O)N3CCOCC3)sc2c1,/,?,-14%,13%,14%,23%
CC(C)NC(=O)c1cc(-c2cccs2)on1,13µM*,?,15µM*,3.2µM*,4.5µM*,2.8µM*
Cc1c(NC(=O)c2ccccc2NC(=O)COc2ccccc2)cccc1C(=O)O,/,9%,-15%,-1%,-8%,2%
Fc1ccc(Nc2nc(-c3cccnc3)nc3ccccc23)cc1,-26%,/,/,/,/,/
COc1cc(SC)ccc1C(=O)NCC1CCCCC1,/,?,15µM*,30%,?,20%
Fc1ccc(Nc2ncnc3onc(-c4ccc(Cl)cc4)c23)cc1Cl,?,/,-5%,/,/,/
C(=N\Nc1nc(N2CCOCC2)nc(N2CCOCC2)n1)/c1ccco1,-12%,-28%,4%,-6%,-3%,0%
Cn1/c(=N/NC(=O)c2ccccc2Br)sc2ccccc21,?,?,15µM*,?,?,4µM*
CCN(CC)c1ccc(C(=O)NC(=S)N2CCN(Cc3ccc4c(c3)OCO4)CC2)cc1,12%,3%,21µM*,0%,-3%,1%
Nc1n[nH]c(=S)n1/N=C1/C(=O)Nc2ccccc21,6%,-19%,15µM*,0%,0%,-2%
CC(c1ccco1)N(C(=O)c1ccccc1NS(=O)(=O)c1ccc(Cl)c([N+](=O)[O-])c1)c1ccccn1 (centres undefined),-11%,-2%,-1%,3%,-3%,-4%
C=CC[C@@H](Cc1ccc(F)cc1)C(=O)OC[C@H]1CCCN1C(=O)[C@H](CC=C)CC(=O)N[C@H](CO)Cc1ccccc1,/,23µM*,/,/,-7%,/
Cc1ccc(/C=C2\SC(=S)N(CCCC(=O)Nc3ccccn3)C2=O)cc1,-62%,?,13µM*,-27%,-6%,-19%
CCn1ncc(/C=N/NC(=O)c2ccc3c(c2)OCO3)c1C,17%,-8%,17µM*,-10%,7%,7%
O=C(Cn1ncc2c([nH]c3ccccc32)c1=O)Nc1ccc(CN2CCCCC2)cc1,/,1%,-1%,0%,-1%[9.26 µM],-2%
CCCCn1c(SCC(=O)NCc2ccco2)nc2ccccc2c1=O,-14%,-4%,0%,1%,-2%,1%
Cc1ccc(N2C(=O)CC3(CCCC3)CC2=O)cc1,/,?,11µM*,2%,10%,12%
Cc1nc2cc(NC(=O)Nc3ccc(Br)cc3)ccc2o1,11µM*,?,2.4µM*,1.8µM*,?,0.5µM*
Cc1nc(NC(=S)Nc2ccccc2)sc1C,16µM*,?,2.7µM*,?,15%,?
Cc1ccc(NS(=O)(=O)c2ccccc2F)cc1S(=O)(=O)N1CCCCCC1,/,3%,2%,-1%,0%,3%
Cc1c(C(=O)Oc2ccc(-c3cnc4ccccc4n3)cc2)cccc1[N+](=O)[O-],24%,?,?,?,?,?
CCN(c1cccc(C)c1)S(=O)(=O)c1cc2c(cc1C)n(C)c(=O)c(=O)n2C,/,/,-3%,/,/,/
NNc1nc2c(-c3ccc(Cl)cc3)nnn2c2ccccc12,13µM*,?,?,4µM*,13%,2.5µM*
COc1ccc(NC(=O)[C@H](C)NC(N)=O)cc1S(=O)(=O)Nc1cc(C)ccc1Br,?,10%,-11%,-2%,-3%,2%
CCOC(=O)C1=C(C)C(c2cccc(Oc3ccccc3)c2)NC(=S)N1 (centres undefined),-43%,26µM*,3%,3%,-5%,-11%
SMILES,SMN2 splice up,ELG1 DNA repair,FLuc counter,NPC1 prom act,ELG1 genotox,Rab9 promoter act
Cc1nn(-c2ccccc2)c(N2CCCC2)c1/C=N/NC(=O)c1ccccc1O,13%,-11%,-16%,-2%,-4%,-6%
COC(=O)c1c(NC(=O)c2ccoc2C)sc2c1CCC2,-2%,16%,1%,-2%,11%,2%
CCOC(=O)c1c(C)[nH]c(C)c1S(=O)(=O)N1CCC(C(=O)NCc2cccc(OC)c2)CC1,/,/,6%,/,/,/
Cc1cccc(NC(=S)NNC(=O)c2csc3c2CCCC3)c1,?,?,12µM*,?,0%,?
COC(=O)C1(C)C=C(Nc2ccc(OC)cc2)C(=O)N1c1ccc(OC)cc1 (centres undefined),10%,/,/,/,/,/
CN(CC(=O)NCc1ccco1)CC(=O)Nc1c(Cl)cccc1Cl,/,-1%,3%,-1%,1%,-2%
O=C(CSc1nccn1Cc1ccco1)Nc1ccc(F)cc1,/,-4%,-13%,-3%,?,3%
CC(C)CCNC(=O)C(=O)Nc1ccccc1,?,?,?,3.5µM*,?,1.6µM*
CCOC(=O)c1cc(-c2ccc(N)cc2)sc1N,11µM*,?,15µM*,2.8µM*,7.3µM*,2.2µM*
CCOc1cc(C(=O)O/N=C(\N)c2ccc([N+](=O)[O-])cc2)cc(OCC)c1OCC,6%,?,3%,-5%,1%,2%
Cc1cc(C)n2nc(SC(C)C(=O)Nc3ccc(Cl)cn3)nc2n1 (centres undefined),0%,8%,-3%,-1%,4%,-2%
Cc1oc(C(C)(C)C)cc1C(=O)Nc1cccc(/C=C/C(=O)O)c1,0%,7%,12µM*,-3%,10%,-19%
Cc1[nH]c2ccccc2c1/C=N/Nc1ccc(F)cc1F,28%,?,?,22%,?,?
N#C/C(=C/c1ccc(N2CCOCC2)o1)c1ccc(Br)cc1,?,?,8.5µM*,?,7%,?
CN1CCN(c2ccc(NC(=O)Cc3ccccc3)cc2)CC1,17%,?,19µM*,?,12µM*,?
CCCCN1CC(=O)N2[C@H]3c4cc(Cl)ccc4OC[C@@H]3[C@H](C(=O)OCC)[C@]2(C)C1=O,/,4%,4%,0%,1%,-6%
Cc1nn(-c2ccccc2)c(C)c1/C=C/C(=O)OCC(=O)N(C)C1CCS(=O)(=O)C1 (centres undefined),-5%,7%,-1%,-7%,0%,-3%
CN(CC(=O)NCc1cccnc1)S(=O)(=O)c1ccc(F)cc1,/,1%,0%,-6%,2%,-2%
CCNS(=O)(=O)c1ccc(OC)c(C(=O)NC2CCCCC2)c1,1%,0%,-1%,-5%,2%,-9%
COC(=O)c1ccc(/C=C/c2ccc3cccc(OC)c3n2)cc1,-4%,?,5.4µM*,0%,-5%,3%
N#C/C(=C/c1ccc(N2CCCCC2)o1)C(=O)Nc1ccc2ccccc2c1,-48%,-1%,3.4µM*,6%,0%,6%
CCOC(=O)C1CCCN(CCC(=O)Nc2ccc(C)cc2)C1 (centres undefined),-3%,19%,0%,0%,-1%,-8%

# Screening results (PubChem BioAssay)
